# PubChem BioAssay AID2284118 (EPA ToxCast)
# The source made the active and inactive calls. Rule for the calls: active = hit-call score of the fitted dose curve at least 0.9, where 1 is the maximum; inactive = score below 0.9.
# Biological target: human AMPKalpha1 CAMK Kinase, PRKAA1 (gene 5562) (UniProt Q13131)
# Assay: ERF_KP_ENZ_hPRKAA1: Eurofins (ERF) Enzymatic Radiometric [10 uM ATP] KinaseProfiler LeadHunter Assay for human AMPKalpha1 CAMK Kinase
# Description: ERF_KP_ENZ_hPRKAA1 is a biochemical, single-readout assay that uses extracted gene-proteins in a cell-free assay. Measurements were taken 0.66 hour after chemical dosing in a 96-well plate. See AMPKalpha1 Human CAMK Kinase Enzymatic Radiometric Assay [10 uM ATP], KinaseProfiler.ERF_KP_ENZ_hPRKAA1 is an assay component calculated from the ERF_KP_ENZ_hPRKAA1 assay. It is designed to measure enzyme activity using a type of enzyme reporter as detected by scintillation counting with radiometry technology.Data from the assay component ERF_KP_ENZ_hPRKAA1 was analyzed at the assay endpoint, ERF_KP_ENZ_hPRKAA1, in the positive analysis fitting direction relative to DMSO as the negative control and baseline of activity. Using a type of enzyme reporter, loss-of-signal activity can be used to understand changes in enzymatic activity as they relate to gene PRKAA1. To generalize the intended target to other relatable targets, this assay endpoint is annotated to the kinase intended target family, where the subfamily is serine/threonine kinase.
# AMPK (a1, b1, g1) (h) is incubated with 8 mM MOPS pH 7.0, 0.2 mM EDTA, 200 uM AMP, 100 uM […], 10 mM MgAcetate and [gamma-33P]-ATP (specific activity and concentration as required). The reaction is initiated by the addition of the Mg/ATP mix. […]
# human AMPKalpha1 CAMK Kinase, PRKAA1 (gene 5562), sequence (Q13131 whole entry, looked up): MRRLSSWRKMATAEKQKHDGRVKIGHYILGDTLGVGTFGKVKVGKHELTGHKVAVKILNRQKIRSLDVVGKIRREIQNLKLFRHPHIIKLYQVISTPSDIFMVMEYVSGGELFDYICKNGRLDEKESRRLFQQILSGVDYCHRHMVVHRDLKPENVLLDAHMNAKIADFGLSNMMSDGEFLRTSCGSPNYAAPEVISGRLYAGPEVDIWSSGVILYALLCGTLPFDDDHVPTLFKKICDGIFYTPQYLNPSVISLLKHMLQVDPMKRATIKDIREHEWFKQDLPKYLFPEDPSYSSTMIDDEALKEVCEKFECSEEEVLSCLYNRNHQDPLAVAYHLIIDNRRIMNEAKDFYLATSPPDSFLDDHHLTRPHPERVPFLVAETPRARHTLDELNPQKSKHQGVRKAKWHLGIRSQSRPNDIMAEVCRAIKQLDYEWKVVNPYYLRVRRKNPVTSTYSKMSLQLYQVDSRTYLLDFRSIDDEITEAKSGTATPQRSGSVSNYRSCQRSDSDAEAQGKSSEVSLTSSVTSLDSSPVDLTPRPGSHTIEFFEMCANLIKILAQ
row,Compound,AC50
1,O=C(/C=C/c1ccc(O)cc1)CC(=O)/C=C/c1ccc(O)cc1,0.298 nM (active)
